Compounds without any hit were thinned out: in the full panel of roughly 83,000, 20% have a hit.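 Each cell line was grown in a 96-well plate and treated with one concentration of compound for 48 hours. Values below 10 were considered active.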 Calls of active or inactive are those of the source.
Assays:
Assay in all cases: NCI-60 one-dose screen, 48 h (100 = growth as untreated, 0 = no growth, -100 = all killed)
Details in all cases: 10 µM unless noted
NCI-H23 lung = tested on: NCI-H23 lung
NCI-H226 lung = tested on: NCI-H226 lung
NCI-H322M lung = tested on: NCI-H322M lung
HOP-62 NSCLC = tested on: HOP-62 NSCLC
NCI-H460 lung = tested on: NCI-H460 lung
HOP-92 NSCLC = tested on: HOP-92 NSCLC
A549/ATCC NSCLC = tested on: A549/ATCC NSCLC
786-0 renal = tested on: 786-0 renal
COLO 205 colon = tested on: COLO 205 colon
DU-145 prostate = tested on: DU-145 prostate
K-562 leukemia = tested on: K-562 leukemia
MALME-3M melanoma = tested on: MALME-3M melanoma
MDA-MB-231 breast = tested on: MDA-MB-231 breast
RXF 393 renal = tested on: RXF 393 renal
SF-268 CNS = tested on: SF-268 CNS
SF-295 CNS = tested on: SF-295 CNS
SF-539 CNS = tested on: SF-539 CNS
UACC-257 melanoma = tested on: UACC-257 melanoma
M14 melanoma = tested on: M14 melanoma
NCI-H522 lung = tested on: NCI-H522 lung

Measured: growth

BrCCCc1n(Cc2ccc3ccccc3c2)c2ccccc2[n+]1Cc1ccc2ccccc2c1
inactive: NCI-H322M lung 11.9%
active: NCI-H23 lung -81.3% | NCI-H226 lung -72.6% | HOP-62 NSCLC -65.7% | NCI-H460 lung -88.4% | HOP-92 NSCLC -77% | A549/ATCC NSCLC -54.1% | 786-0 renal -90.7% | COLO 205 colon -61.2% | DU-145 prostate -62.4% | K-562 leukemia -13% | MALME-3M melanoma -73.2% | MDA-MB-231 breast -60.8% | RXF 393 renal -77.6% | SF-268 CNS -75.4% | SF-295 CNS -91.1% | SF-539 CNS -74.9% | UACC-257 melanoma -55.7% | M14 melanoma -60.4%

CCCCCCN1C(=O)/C(=c2\sc3n(c2=O)C2C(NN=3)N(CC)C(=O)N2CC)c2ccccc21 (stereo not drawn)
inactive: NCI-H23 lung 25.6% | NCI-H322M lung 43.5% | HOP-92 NSCLC 37% | DU-145 prostate 24.4% | MDA-MB-231 breast 14.8% | RXF 393 renal 25.8% | SF-268 CNS 27.5% | UACC-257 melanoma 39.3% | M14 melanoma 20.3%
active: NCI-H226 lung -5.26% | HOP-62 NSCLC -1.75% | NCI-H460 lung -27.7% | A549/ATCC NSCLC -47.6% | 786-0 renal -67.2% | COLO 205 colon 7.62% | K-562 leukemia 6.81% | MALME-3M melanoma 6.95% | SF-295 CNS -23% | SF-539 CNS -54.9%

CCOc1ccc2nc(SCc3nc4n(n3)S(=O)(=O)c3ccccc3N4C)sc2c1
active: HOP-62 NSCLC -42.9% | HOP-92 NSCLC -14% | 786-0 renal -33.3% | RXF 393 renal 7.23% | SF-295 CNS 6.74% | SF-539 CNS 8.46% | M14 melanoma 5.88%
inactive: NCI-H23 lung 13.2% | NCI-H226 lung 32% | NCI-H322M lung 38.6% | NCI-H522 lung 22.6% | A549/ATCC NSCLC 24% | COLO 205 colon 23.3% | DU-145 prostate 25.3% | K-562 leukemia 34.8% | MALME-3M melanoma 10.1% | MDA-MB-231 breast 10.5% | SF-268 CNS 25.9% | UACC-257 melanoma 24.4%

Cc1ccc(/C=C2\Oc3ccc(O)c(O)c3C2=O)cc1
inactive: NCI-H23 lung 36.6% | NCI-H226 lung 62.2% | NCI-H322M lung 58% | HOP-62 NSCLC 44.8% | HOP-92 NSCLC 35.9% | NCI-H522 lung 13.6% | A549/ATCC NSCLC 73.1% | 786-0 renal 52.5% | COLO 205 colon 107% | DU-145 prostate 46.1% | K-562 leukemia 19.2% | MALME-3M melanoma 66.1% | MDA-MB-231 breast 56.1% | RXF 393 renal 27.4% | SF-268 CNS 37.5% | SF-295 CNS 54% | SF-539 CNS 32.7% | UACC-257 melanoma 96.6% | M14 melanoma 56.1%

C=C(C)[C@@H]1CC[C@]2(N=C=O)CC[C@]3(C)[C@H](CC[C@@H]4[C@@]5(C)Cc6c([nH]c7ccccc67)C(C)(C)[C@@H]5CC[C@]43C)[C@@H]12
inactive: NCI-H23 lung 98% | NCI-H226 lung 90.5% | NCI-H322M lung 88.4% | HOP-62 NSCLC 89% | HOP-92 NSCLC 66.2% | NCI-H522 lung 53.4% | A549/ATCC NSCLC 73.5% | 786-0 renal 66.7% | COLO 205 colon 65.6% | DU-145 prostate 63.2% | MALME-3M melanoma 101% | MDA-MB-231 breast 68.4% | RXF 393 renal 81.6% | SF-268 CNS 80.7% | SF-295 CNS 111% | SF-539 CNS 89.3% | UACC-257 melanoma 109% | M14 melanoma 70.5%
active: K-562 leukemia 3.74%

O=C(Nc1ccc(Cl)cc1F)c1ccccc1O
inactive: NCI-H23 lung 17% | NCI-H226 lung 25.6% | NCI-H322M lung 36.3% | HOP-62 NSCLC 42.6% | NCI-H522 lung 11% | A549/ATCC NSCLC 46.3% | 786-0 renal 50.6% | COLO 205 colon 98.2% | DU-145 prostate 43.1% | K-562 leukemia 29.5% | MDA-MB-231 breast 39.1% | RXF 393 renal 42.5% | SF-268 CNS 43.1% | SF-295 CNS 69.7% | SF-539 CNS 48.9% | UACC-257 melanoma 14.1% | M14 melanoma 46.4%
active: HOP-92 NSCLC -14.5% | MALME-3M melanoma -6.47%

COc1ccc(-c2ncnc3c2ncn3CC#CCCl)cc1
active: HOP-92 NSCLC 9.39%
inactive: NCI-H23 lung 59.1% | NCI-H226 lung 56.5% | NCI-H322M lung 92% | HOP-62 NSCLC 77.5% | NCI-H522 lung 49% | A549/ATCC NSCLC 60.1% | 786-0 renal 36.4% | COLO 205 colon 80% | DU-145 prostate 87.6% | K-562 leukemia 58.3% | MALME-3M melanoma 20.2% | MDA-MB-231 breast 70.1% | RXF 393 renal 29.7% | SF-268 CNS 62.9% | SF-295 CNS 95.3% | SF-539 CNS 92.3% | UACC-257 melanoma 59.5% | M14 melanoma 70.1%

From PubChem BioAssay (NCI)
